Results from ChEMBL document CHEMBL4513146, “CO-ADD screening of Karazin Kharkiv National University (Ukraine) compounds”.
Measured potencies and affinities stand elsewhere.

Columns and labels:
Klebsiella pneumoniae = conditions: Concentration 32 ug.mL-1;; ASSAY_TEST Inhibition of Bacterial Growth; detection method Absorption (OD600); MEDIA CAMHB; plate type 384well; NBS; CORNING #3640; time 18 hr
Candida albicans = conditions: Concentration 32 ug.mL-1; ASSAY_TEST Inhibition of Fungal Growth; detection method Absorption (OD530)
Cryptococcus neoformans = conditions: Concentration 32 ug.mL-1; ASSAY_TEST Inhibition of Fungal Growth; detection method Resazurin; Absorption (OD600-OD570); plate type 384well; NBS; CORNING #3640

Row | SMILES | Inhibition (Klebsiella pneumoniae) [%] | Inhibition (Candida albicans) [%] | Inhibition (Cryptococcus neoformans) [%]
1 | O=c1n(Cc2cccc(C(F)(F)F)c2)nc2c(S(=O)(=O)N3CCCCCC3)cccn12 | 7.16 | 2.16 | -9.24
2 | CC(=O)c1ccc(NC(=O)Cn2nc3c(Sc4ccc(C)cc4C)nccn3c2=O)cc1 | -3.02 | 1.94 | -20.51
3 | Cc1cccc(NC(=O)Cn2nc3c4cc(-c5ccc(F)cc5)nn4ccn3c2=O)c1C | 6.39 | 16.67 | -22.65
4 | Cc1ccc(CNC(=O)Cn2nc3c(N4CCN(c5ccccc5C)CC4)nccn3c2=O)cc1 | 0.81 | 26.17 | -8.71
5 | CSc1cccc(NC(=O)Cn2nc3c4c5c(sc4ncn3c2=O)CCCC5)c1 | -0.84 | 7.75 | -24.58
6 | O=C(Cn1nc2ccc(SCc3ccc(Cl)cc3)nn2c1=O)Nc1ccc(F)c(F)c1 | 3.9 | 20.34 | -13.26
7 | Cc1ccccc1CN(c1ccc(Cl)cc1)S(=O)(=O)c1cccn2c(C)nnc12 | 11.42 | 2.31 | -9.98
8 | Cc1ccc(C)c(-c2cc3c4nnc(CCC(=O)NCCc5ccc(Cl)cc5)n4ccn3n2)c1 | 12.88 | 1.56 | -40.65
9 | COc1cccc(-n2ccn3c(SCc4ccc(F)cc4)nnc3c2=O)c1 | 3.28 | 1.89 | -13.93
10 | CC(C)CCn1c(=O)c2ccc(C(=O)NC3CCCC3)cc2n2c(=S)[nH]nc12 | -1.87 | 0.86 | -11.12
11 | Cc1cccc(Oc2nccn3c(=O)n(CC(=O)N4CCN(c5ccccc5F)CC4)nc23)c1C | -1.33 | 1.02 | -17.84
12 | COc1ccc(C(C)NC(=O)CCc2nnc3ccc(-c4ccc(C)cc4)nn23)cc1OC (configuration not stated) | 15.87 | 8.51 | -54.1
13 | CCc1ccc(N(Cc2ccc(F)cc2)S(=O)(=O)c2cccn3c(CC)nnc23)cc1 | 6.32 | 33.96 | -7.64
14 | CCCCc1ccc(NC(=O)Cn2nc3c(N4CCN(c5ccccc5C)CC4)nccn3c2=O)cc1 | -4.55 | 48.6 | -6.75
15 | CCc1ccc(N(Cc2cccc(F)c2)S(=O)(=O)c2cccn3c(C)nnc23)cc1 | 8.24 | 0.68 | -10.22
16 | Cc1ccc(-c2ccc3nn(Cc4cccc(F)c4)c(=O)n3n2)cc1C | 7.96 | 2.65 | -8.66
17 | CCc1cccc(C)c1NC(=O)Cn1nc2ccc(SCc3ccc(Cl)cc3)nn2c1=O | 2.49 | 52.47 | -13.19
18 | Cc1ccc(NC(=O)Cn2nc3ccc(C(=O)NCc4ccccc4)cn3c2=O)c(Br)c1 | -0.66 | 7.92 | -19.22
19 | Cc1cc2nn(CC(=O)Nc3ccc(F)cc3F)c(=O)n2c(Nc2ccc(C)c(F)c2)n1 | 8.43 | 24.78 | -2.94
20 | Cc1ccc(-c2cc3c4nn(CC(=O)Nc5cc(Cl)ccc5C)c(=O)n4ccn3n2)cc1C | 6 | 4.85 | -8.51
21 | CC(C)(C)OC(=O)N1CCC(NC(=O)CCc2nnc3ccc(-c4ccccc4)nn23)CC1 | 12.09 | 0.97 | -4.02
22 | CCOc1ccc(-n2ccn3c(SCC(=O)Nc4cc(Cl)ccc4OC)nnc3c2=O)cc1 | 12.81 | 1.86 | -5.56
23 | COC(=O)c1ccc(NC(=O)Cn2nc3ccc(SCc4ccc(Cl)cc4)nn3c2=O)cc1 | 3.21 | 46.24 | -5.53
24 | CCCCn1c(=O)c2sccc2n2c(SCc3cccc(C(F)(F)F)c3)nnc12 | -0.52 | 0.84 | -14.78
25 | CCc1ccc(N(Cc2ccccc2C)S(=O)(=O)c2cccn3c(CC)nnc23)cc1 | 6.17 | 4.38 | -7.67

Row | SMILES | Inhibition (Klebsiella pneumoniae) [%] | Inhibition (Candida albicans) [%] | Inhibition (Cryptococcus neoformans) [%]
26 | CC(C)CCn1c(=O)c2sccc2n2c(=O)n(CC(=O)N3CCC(Cc4ccccc4)CC3)nc12 | -9.97 | 0.93 | -41.06
27 | CCC(Sc1nnc2c(=O)n(-c3cccc(OC)c3)ccn12)C(=O)Nc1cc(OC)cc(OC)c1 (configuration not stated) | 9.6 | -0.37 | -13.16
28 | CCc1nnc2c(S(=O)(=O)N(Cc3ccc(F)cc3)c3ccc(Cl)cc3)cccn12 | 7.23 | 3.47 | -6.36
29 | COc1cccc(Sc2nc3ccccc3n3c(=O)n(CC(=O)Nc4ccc(Cl)cc4)nc23)c1 | 2.35 | 36.59 | -25.56
30 | O=C(Cn1nc2ccc(SC3CCCCC3)nn2c1=O)NCc1ccc(Cl)cc1 | 12.01 | 5.78 | -20.43
31 | O=C(Cn1nc2c(SCc3ccccc3)nccn2c1=O)NC1CCCCC1 | 7.95 | 4.49 | -7.22
32 | COc1cccc(-c2noc(Cn3nc4ccc(-c5ccccc5)nn4c3=O)n2)c1OC | 1.06 | 2.21 | -2.99
33 | CCc1nnc2c(SCC(=O)Nc3ccc(C)cc3Cl)nc3ccccc3n12 | 11.28 | 1.59 | -8.66
34 | CCc1ccc(Cn2c(=O)c3sccc3n3c(=O)n(Cc4c(F)cccc4Cl)nc23)cc1 | 5.71 | 1.83 | -25.59
35 | CCOc1ccc(NC(=O)Cn2nc3ccc(-c4ccccc4)nn3c2=O)cc1 | 6.87 | 4.93 | -6.8
36 | CC(C)c1nnc2c(=O)n(CC(=O)Nc3ccc(Br)cc3)c3ccccc3n12 | 14.25 | 2.31 | -6.21
37 | O=C(CCc1nnc2c3cc(-c4ccccc4)nn3ccn12)N1CCN(C(=O)c2ccco2)CC1 | 11.67 | 2.11 | -4.62
38 | O=c1c2sccc2n2c(=O)n(Cc3cccc(F)c3)nc2n1Cc1cccs1 | -6.06 | 36.13 | -19.84
39 | O=C(Cn1nc2ccc(-c3ccc(Cl)cc3)nn2c1=O)N1CCN(c2ccc(F)cc2)CC1 | -0.53 | 2.31 | -8.76
40 | CCOc1ccc(-n2ccn3c(SC(C)C(=O)Nc4ccc(OC)cc4)nnc3c2=O)cc1 (configuration not stated) | 5.17 | 4.23 | -11.44
41 | Cc1cccc(C)c1NC(=O)Cn1nc2c(Sc3ccccc3)nccn2c1=O | -1.09 | 0.55 | -9.17
42 | COc1cccc(-n2ccn3c(SCC(=O)c4ccc(OC)c(OC)c4)nnc3c2=O)c1 | 7.59 | 4.83 | -8.41
43 | COc1cccc(-n2ccn3c(SCC(=O)c4ccc(Br)cc4)nnc3c2=O)c1 | 9.61 | 5.24 | -5.95
44 | O=c1c2sccc2n2c(SCc3cccc(C(F)(F)F)c3)nnc2n1Cc1cccs1 | 1.3 | 16.7 | -17.87
45 | CCCCn1c(=O)c2sccc2n2c(=O)n(CC(=O)NC(C)CC)nc12 (configuration not stated) | -2.58 | 3.27 | -15.7
46 | CCOC(=O)c1ccc(NC(=O)Cn2nc3ccc(Sc4ccccc4)nn3c2=O)cc1 | 5.75 | 4.06 | -9.53
47 | Cc1cccc(Cn2nc3n(CCc4ccccc4)c(=O)c4sccc4n3c2=O)c1 | 3.95 | -1.37 | -11.78
48 | CCN(C(=O)CSc1nnc2c3cc(-c4ccc(OC)cc4)nn3ccn12)c1ccccc1 | 4.95 | 2.01 | -1.74
49 | CCCCOc1ccc(-c2cc3c4nnc(SCC(=O)N(C)c5ccc(F)cc5)n4ccn3n2)cc1 | 3.98 | 15.18 | -9.29
